High-throughput results as filed in PubChem BioAssay.
Only some compounds are listed: those with a hit (about 2.3% of all), similar ones and a draw of the others.
M1 PAM parental = nonselective activator or artifact in parental CHO-K1 calcium assay. AID 602247. ATP EC20, Fluo-8 calcium fluorescence; 0% at ATP EC20, 100% at ATP max. 360,000 compounds, 0.02% hits. activation, % at 3 µM;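 active = activation above the run cutoff, the mean activation of all test compounds plus 3 SD, cut at about 40% in these data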;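 note: peak over basal fluorescence ratio in a 140 s read after ATP addition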
CHRM1 agonist = human M1 muscarinic receptor agonism; CHO-K1 hM1, Fluo-8 calcium fluorescence, agonist mode; 0% DMSO, 100% acetylcholine EC100; AID 588814; 360,000 compounds, 0.33% hits; P11229; activation, % at 3 µM;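 active = activation above the run's mean compound activation plus 3 SD, cut at about 16% in these data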;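 note: peak over basal fluorescence ratio within a 140 s kinetic read after compound addition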
Target sequence (P11229 whole entry, looked up): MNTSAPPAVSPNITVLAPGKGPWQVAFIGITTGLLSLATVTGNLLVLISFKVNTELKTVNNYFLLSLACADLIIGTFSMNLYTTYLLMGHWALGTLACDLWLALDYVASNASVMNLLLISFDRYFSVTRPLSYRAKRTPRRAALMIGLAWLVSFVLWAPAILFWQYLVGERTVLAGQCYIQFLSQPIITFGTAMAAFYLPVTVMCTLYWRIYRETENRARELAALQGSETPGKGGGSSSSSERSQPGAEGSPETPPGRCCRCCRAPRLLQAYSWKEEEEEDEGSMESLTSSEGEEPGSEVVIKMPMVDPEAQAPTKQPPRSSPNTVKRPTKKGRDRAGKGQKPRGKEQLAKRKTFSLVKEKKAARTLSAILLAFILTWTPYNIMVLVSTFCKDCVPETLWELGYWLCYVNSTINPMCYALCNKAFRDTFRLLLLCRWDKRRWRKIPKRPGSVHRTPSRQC
M1 antag = human CHRM1 antagonism | P11229 | inhibition, % at 3 µM | CHO-K1 hM1, Fluo-8 calcium fluorescence, ACh EC80 antagonist | AID 588852 | 360,000 compounds, 1.3% hits;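 active = percent inhibition above its own plate's cutoff, namely the mean of that plate's compound wells plus 3 SD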;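 note: peak over basal fluorescence ratio during 140 s after agonist addition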
M1 PAM = potentiates human M1 receptor response to acetylcholine; activation, % at 3 µM; 360,000 compounds, 0.088% hits; P11229; CHO-K1 hM1, Fluo-8 calcium fluorescence, ACh EC20; 0% = ACh EC20, 100% = maximal ACh; in the data active = activation above about 19%, passing the limit was not always enough
CHO-K1 Ca ag = M1 agonist counterscreen hit in parental CHO-K1 cells; activation, % at 3 µM; Fluo-8 calcium fluorescence; scaled to maximal ATP response, vehicle zero; 360,000 compounds, 0.48% hits; AID 602248; in the data active = activation above about 15%;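 note: untransfected CHO-K1 host cells lacking M1 receptor as counterscreen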
CHO-K1 Ca antag = nonselective inhibitor or artifact in parental CHO-K1 cells. ATP-induced calcium, Fluo-8 fluorescence. inhibition, % at 3 µM. 360,000 compounds, 0.6% hits;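 active = inhibition above a per-plate cutoff, the plate's mean sample inhibition plus 3 SD, cut at about 24% in these data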
Numbers stand for hits; n = inactive; x = no result shown.

SMILES	M1 PAM parental	CHRM1 agonist	M1 antag	M1 PAM	CHO-K1 Ca ag	CHO-K1 Ca antag
CC(C)(C)OC(=O)NC(CNCc1ccccc1)Cc1ccccc1 (centres undefined)	n	n	n	n	n	n
COc1ccccc1OCCCCN1CCN(C(c2ccccc2)c2ccccc2)CC1	n	n	86	n	n	n
CCN1C[C@@H]2[C@@H]3C(=O)N(Cc4ccccc4)C(=O)[C@@H]3[C@](Cc3ccccc3)(C1=O)N2C(=O)c1ccc(Br)cc1	n	n	n	n	n	n
Cc1sc2ncnc(N3CCN(CCOc4ccc(Cl)cc4)CC3)c2c1C	n	n	43	n	n	n
O=S1(=O)NC(=NCC(c2ccco2)N2CCCCC2)c2ccccc21 (centres undefined)	n	n	57.2	n	n	n
CCOc1ccc(CC(=O)N/N=C/c2sccc2C)cc1	n	n	n	n	n	n
CC1CCN(CCOCCSc2ccc(Cl)cc2)CC1	n	n	n	n	n	27
O=C(Nc1ccc(Cl)c(S(=O)(=O)N2CCOCC2)c1)c1ccc(OCC2CCCO2)cc1 (centres undefined)	n	n	36.4	n	n	24.0
O=C(NC(=O)N1CCN(C(c2ccccc2)c2ccccc2)CC1)c1ccccc1	n	n	66.4	n	n	n
CC[N+](CC)(CC)CCC(O)(c1ccccc1)C1CCCCC1 (centres undefined)	n	n	98	n	n	n
Cc1ccc(NC(=O)Nc2ccccc2)cc1[N+](=O)[O-]	n	n	n	n	n	n
Cc1ccc2cc(CN(c3cccc(C)c3C)S(=O)(=O)c3ccccc3)c(=O)[nH]c2c1	n	n	n	n	n	n
O=C(C[n+]1ccccc1)N/N=C/c1ccc(Br)cc1	n	n	n	n	n	n
Cc1ccc(S(=O)(=O)N2CCN(c3ncnc4sccc34)CC2)cc1	n	n	30	n	n	n
COC(=O)c1ccc2nc(-c3ccc(F)cc3)c(Cc3ccsc3)n2c1	n	n	n	n	n	n
O=C(NCCc1ccc(F)cc1)c1cccc2c1C(=O)c1ccc(N3CCC(Cc4ccccc4)CC3)cc1S2(=O)=O	n	20	n	n	n	n
CCOC(=O)/C=C1\SCC(=O)N1CC(=O)NC12CC3CC(CC(C3)C1)C2	n	n	n	n	n	24
CCNc1nc(NC(C)C)nc(N(C#N)Cc2ccccc2)n1	n	n	n	n	16	n
O=C(N/N=C/c1ccccc1Br)c1ccc(CSc2cccc3cccnc23)cc1	n	n	n	n	n	n
COc1ccc(/C=C(\C#N)c2n[nH]c(Cn3cncn3)n2)cc1	n	n	n	n	n	n
CCCS(=O)(=O)NC(=O)C1(C)CCN(C(=O)c2ccc(C#N)cc2)C1 (centres undefined)	n	n	n	n	n	n
CC(C)N(CC#CCC(O)(c1ccccc1)c1ccccc1)CCO	n	n	n	n	n	n
O=C(Cn1c(-c2ccccn2)nc2ccccc21)N/N=C/c1ccccn1	n	n	n	n	n	29.9
Cn1cnnc1SCC(=O)Nc1ccc(Cl)cn1	n	n	n	n	n	33
CN(C)Cc1ccc(F)cc1Sc1ccc(Cl)cc1Cl	n	n	51.5	n	n	n
SMILES	M1 PAM parental	CHRM1 agonist	M1 antag	M1 PAM	CHO-K1 Ca ag	CHO-K1 Ca antag
COCOc1ccc(/C=C/C(=O)c2c(OCOC)cc(OCOC)c(CC=C(C)C)c2O)cc1OCOC	n	n	n	n	n	29.1
COc1ccc(NC(=O)COc2ccc(N(C)S(=O)(=O)c3ccc(Cl)cc3)cc2)cc1OC	n	n	38.3	n	n	27.2
Nc1nc2ccc(Cl)cc2cc1C(=O)NCc1ccc(Oc2ccccc2)cc1	n	x	x	x	n	27.9
O=S(=O)(c1cccc2cnccc12)N1CCCNCC1	n	n	n	n	n	n
O=C(NN1C(=O)C2C(c3ccccc3)C=CC(c3ccccc3)C2C1=O)c1ccccc1 (centres undefined)	n	n	46	n	n	n
O=C(NC(=S)NNC(=O)c1ccccc1O)c1ccccc1	n	24	n	n	n	n
CN(C)CC/C=C1/c2cc(F)ccc2CSc2ccc(F)cc21	n	n	100	n	n	n
Nc1ncnc2nc(SCc3ccc(Cl)cc3Cl)[nH]c12	n	n	n	n	n	n
FC(F)(F)COc1ccc(-c2nnc(SCc3ccccc3)o2)cn1	n	n	n	n	n	n
COCCN(CC(=O)Nc1cccc(C)c1C)C(=O)c1cc2c(s1)CCC2	n	n	n	n	n	n
CCOc1ccccc1N1CCN(C(=O)c2cccs2)CC1	n	n	n	n	n	n
O=C(Nc1cccc(C(=O)NC2CC2)c1)c1ccc(Cl)c(S(=O)(=O)N2CCOCC2)c1	n	n	n	n	n	n
CCN1/C(=C/C=C/c2oc3ccc(-c4ccccc4)cc3[n+]2CC)Oc2ccc(-c3ccccc3)cc21	n	599	103	n	857	102
Clc1ccc(C(c2ccccc2)N2CCN(c3ccccn3)CC2)cc1 (centres undefined)	n	n	n	n	n	n
O=C(NCc1ccccc1)/C(=C\c1ccc([N+](=O)[O-])cc1)NC(=O)c1ccco1	n	17	n	n	n	n
COc1cccc(NC(=O)CCC2CCN(C(=O)Cc3cccc(F)c3)CC2)c1	n	n	n	n	n	n
Cc1nnc(Nc2ccc(C(=O)N3CCOCC3)cc2)c2ccccc12	n	n	n	27	n	n
O=C(COC(=O)c1cnccn1)Nc1ccc(Cl)cn1	n	n	n	n	n	27
CCC(C)NC(C(=O)Nc1ccc(Cl)c([N+](=O)[O-])c1)c1ccccc1 (centres undefined)	n	n	n	n	n	n
CCSc1nc(O)c(Cc2ccccc2)c(=O)[nH]1	n	n	n	n	n	30.6
COCCn1c(SCc2ccc(C(=O)OC)o2)nc2ccccc2c1=O	n	n	n	n	n	n
COc1ccc(CCNC(=O)c2ccc(CN3CCC(Cc4ccccc4)CC3)cc2)cc1OC	n	n	47.7	n	n	n
Cc1cc[n+](C(C)C(=O)c2ccc(-c3ccccc3)cc2)cc1 (centres undefined)	n	n	58	n	n	n
C=CCNC(=S)NNC(=O)CC12CC3CC(CC(C3)C1)C2	n	n	n	n	n	n
